Inconclusive results are not listed. Activity calls are given as the source filed them. Calls come from the whole dose curve; as a rule, active = well fitted curve in the direction sought with a large enough effect; inconclusive = small, poorly fitted or top-dose-only effect, or another doubt; inactive = no such curve, though single readings can be large; an effect the other way counts as inactive or inconclusive.
What was measured:
[1] = molecular target: Rap guanine nucleotide exchange factor 3 (Homo sapiens) (UniProt O95398); test: Confirmatory qHTS for agonist of cAMP-regulated guanine nucleotide exchange factor 3 (EPAC1) (AID 1645881);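 note: EPAC1 catalysed release of BODIPY-GDP from Rap1B seen as fluorescence loss; 100% = effect of cAMP agonist control; nearly all actives have a fitted effect of over 75% in size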
[2] = molecular target: Rap guanine nucleotide exchange factor 4 (Homo sapiens) (UniProt Q8WZA2); test: Confirmatory qHTS for agonist of cAMP-regulated guanine nucleotide exchange factor 4 (EPAC2) (AID 1645884);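 note: nucleotide exchange releases bodipy-GDP from Rap1 and this lowers its fluorescence; % is set by controls: 0 for no effect and ±100 for the full control effect; nearly all actives have a fitted effect of over 65% in size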
[3] = molecular target: Rap guanine nucleotide exchange factor 3 (Homo sapiens) (UniProt O95398); test: Counterscreen qHTS for antagonist of cAMP-regulated guanine nucleotide exchange factor 3 (EPAC1) (AID 1645888);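 note: fluorescence loss as bound BODIPY-GDP is released from Rap1B; % of control where 0% means no effect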
Summary of the method: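 Rap1B–BODIPY-GDP (250 nM) with 50 uM GDP; compounds pin-transferred to 9.74 nM–152 uM final (activator) or from 7.32 nM upwards (inhibitor). Fluorescence Ex/Em 480/540 nm read at 5 and 30 min, then after adding cAMP or buffer, at room temperature.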

Rap guanine nucleotide exchange factor 4 (Homo sapiens), sequence (Q8WZA2 whole entry, looked up): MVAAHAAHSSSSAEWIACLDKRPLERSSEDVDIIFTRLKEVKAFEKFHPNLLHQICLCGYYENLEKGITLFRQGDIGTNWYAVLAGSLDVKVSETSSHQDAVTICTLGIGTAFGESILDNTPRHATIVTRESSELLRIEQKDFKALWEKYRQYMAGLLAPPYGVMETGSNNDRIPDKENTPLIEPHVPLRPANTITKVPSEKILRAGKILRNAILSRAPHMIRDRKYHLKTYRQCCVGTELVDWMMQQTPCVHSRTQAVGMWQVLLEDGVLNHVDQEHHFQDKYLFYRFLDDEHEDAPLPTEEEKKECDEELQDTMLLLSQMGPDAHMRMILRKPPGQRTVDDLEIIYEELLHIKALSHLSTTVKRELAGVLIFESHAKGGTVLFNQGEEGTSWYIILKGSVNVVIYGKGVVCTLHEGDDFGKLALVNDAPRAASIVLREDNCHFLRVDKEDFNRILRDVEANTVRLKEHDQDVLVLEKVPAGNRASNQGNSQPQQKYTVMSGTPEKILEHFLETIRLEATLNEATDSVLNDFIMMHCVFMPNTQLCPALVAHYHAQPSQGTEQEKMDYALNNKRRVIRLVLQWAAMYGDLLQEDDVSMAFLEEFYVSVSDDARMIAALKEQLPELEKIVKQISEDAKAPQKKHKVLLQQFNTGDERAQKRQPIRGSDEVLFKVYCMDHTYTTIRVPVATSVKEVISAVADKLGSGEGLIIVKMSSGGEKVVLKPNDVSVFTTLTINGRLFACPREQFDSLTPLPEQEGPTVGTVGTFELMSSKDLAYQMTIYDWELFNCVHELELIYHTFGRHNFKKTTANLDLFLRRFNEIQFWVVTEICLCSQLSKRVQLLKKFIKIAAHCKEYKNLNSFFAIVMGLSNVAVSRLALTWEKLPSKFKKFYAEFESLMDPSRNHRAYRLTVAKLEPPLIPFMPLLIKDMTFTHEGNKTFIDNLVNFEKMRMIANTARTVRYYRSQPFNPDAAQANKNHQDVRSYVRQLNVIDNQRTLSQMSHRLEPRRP
Rap guanine nucleotide exchange factor 3 (Homo sapiens), sequence (O95398 whole entry, looked up): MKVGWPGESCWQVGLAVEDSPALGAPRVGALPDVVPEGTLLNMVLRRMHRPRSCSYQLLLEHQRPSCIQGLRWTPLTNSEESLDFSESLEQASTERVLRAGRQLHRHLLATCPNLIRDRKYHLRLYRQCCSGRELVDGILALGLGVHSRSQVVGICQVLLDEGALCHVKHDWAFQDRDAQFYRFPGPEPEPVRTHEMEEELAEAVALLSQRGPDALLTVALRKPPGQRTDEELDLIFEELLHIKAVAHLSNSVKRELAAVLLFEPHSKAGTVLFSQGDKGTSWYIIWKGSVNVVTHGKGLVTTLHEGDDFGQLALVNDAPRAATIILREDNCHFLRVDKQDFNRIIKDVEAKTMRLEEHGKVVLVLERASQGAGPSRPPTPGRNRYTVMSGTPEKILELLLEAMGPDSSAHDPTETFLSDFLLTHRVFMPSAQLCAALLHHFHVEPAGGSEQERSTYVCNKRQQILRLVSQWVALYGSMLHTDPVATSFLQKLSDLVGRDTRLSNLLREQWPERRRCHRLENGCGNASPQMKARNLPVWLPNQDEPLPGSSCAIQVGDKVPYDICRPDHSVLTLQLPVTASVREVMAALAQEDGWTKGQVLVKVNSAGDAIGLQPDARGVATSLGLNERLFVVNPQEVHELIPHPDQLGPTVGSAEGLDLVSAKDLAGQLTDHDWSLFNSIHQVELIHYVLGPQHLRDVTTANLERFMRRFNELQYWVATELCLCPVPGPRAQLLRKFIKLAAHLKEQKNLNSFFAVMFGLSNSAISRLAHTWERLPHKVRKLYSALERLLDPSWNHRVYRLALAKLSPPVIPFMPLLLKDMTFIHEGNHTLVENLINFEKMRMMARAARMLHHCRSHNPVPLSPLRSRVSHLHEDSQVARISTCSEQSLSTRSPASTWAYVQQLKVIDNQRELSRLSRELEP

Cc1cc(Cl)ccc1Oc1ccccc1C(=O)CC#N
inactive: Potency [1] | Potency [2] | Potency [3]

CCOC(=O)c1ccc(NC(=O)c2c(N)n(Cc3ccccc3)c(=O)[nH]c2=O)cc1
inactive: Potency [1] | Potency [2] | Potency [3]

Cc1cc(NS(=O)(=O)c2ccc(NC(=S)NC(=O)/C=C/c3ccccc3)cc2)no1
inactive: Potency [1] | activation [2] 1.85% [at 17.1 µM, percent relative to cAMP agonist control] | activity change, negative = inhibition [3] -2.1% [at 30.8 µM]

Cc1oc2c(c1C(=O)c1ccccc1)C(=O)C(=O)c1ccccc1-2
inactive: Potency [1] | Potency [2] | Potency [3]

CN(C)c1ccc(-c2[nH][nH]c(=O)c2NC(=O)c2ccc3ccccc3n2)cc1
inactive: Potency [1] | Potency [2] | Potency [3]

Nc1ccc(S(=O)(=O)Nc2nccs2)cc1N=Nc1ccccc1[N+](=O)[O-]
inactive: Potency [1] | activation [2] 0% [at 17.1 µM, percent relative to cAMP agonist control] | activity change, negative = inhibition [3] -16% [at 30.8 µM]

Cc1ccc(S(=O)(=O)N2CCN(c3ncnc4sccc34)CC2)cc1C
inactive: Potency [1] | Potency [2] | Potency [3]

CC(=O)NC(C)(c1ccccc1)c1nc(-c2cc(F)cc(F)c2)cs1 (centres undefined)
inactive: Potency [1] | Potency [2] | Potency [3]

COCCCNC(=O)c1ccc2c3c(onc13)-c1ccccc1C2=O
inactive: Potency [1] | Potency [2] | Potency [3]

Cc1ccc(-c2ccc(CN3C(C(C)C)C(=O)N(Cc4cn(CCC5OCCO5)nn4)CCS3(=O)=O)cc2)c(C)c1 (centres undefined)
inactive: Potency [1] | Potency [2] | Potency [3]

COc1cc(/C=N/NS(=O)(=O)c2ccc3ccccc3c2)ccc1OCc1ccc(C(=O)O)cc1
inactive: Potency [1] | Potency [2] | Potency [3]

CCc1c(C2(O)CCCCC2)[nH]c2c(C(=O)OC)cc(Cl)cc12
inactive: Potency [1] | Potency [2] | Potency [3]

Cc1ccc(SCc2cc(=O)c3c(=O)n(-c4ccccc4)[nH]c3[nH]2)cc1
inactive: Potency [1] | Potency [2] | Potency [3]

CC(=O)NC(c1ccccc1)c1c(O)ccc2ccccc12 (centres undefined)
inactive: Potency [1] | activation [2] 2.11% [at 17.1 µM, percent relative to cAMP agonist control] | activity change, negative = inhibition [3] -4.37% [at 30.8 µM]

CCCN(CC(=O)Nc1ccccc1C)C(=O)C1CCN(c2ncnc3sc(C)c(C)c23)CC1
inactive: Potency [1] | Potency [2] | Potency [3]

COc1cccc(COC(=O)CSCC(=O)Nc2cccc(C)c2)c1OC
inactive: Potency [1] | Potency [2] | Potency [3]

Cc1ccc(S(=O)(=O)Oc2cccc(/C=N/Nc3ccc(C(=O)O)cc3)c2)cc1
inactive: Potency [1] | Potency [2] | Potency [3]

CCOC1=C2[C@@H](CN(S(=O)(=O)c3ccc(C)cc3)[C@H]2c2ccccc2Cl)[C@H]2C(=O)NC(=O)[C@H]2C1
inactive: Potency [1] | Potency [2] | Potency [3]

C#Cc1ccc([C@@H]2C=C(C(=O)NCc3ccccc3)O[C@H](OCC)[C@H]2CCCO)cc1
inactive: Potency [1] | Potency [2] | Potency [3]

COc1ccc(-c2sc3ccc(OC)cc3c2C#CCCO)cc1
inactive: Potency [1] | Potency [2] | Potency [3]

COc1ccc(-c2nc3ccccc3nc2-c2ccccc2)cc1
inactive: Potency [1] | Potency [2] | Potency [3]

CN(CC(=O)Nc1ccc(F)cc1)C(=O)c1cc(-c2ccco2)nc2ccccc12
inactive: Potency [1] | Potency [2] | Potency [3]

CCOC(=O)C1=C(C)N=c2s/c(=C/c3ccc(OCC(=O)O)cc3)c(=O)n2C1c1ccc(F)cc1 (centres undefined)
inactive: Potency [1] | Potency [2] | Potency [3]

CCOC(=O)C1=CCN(S(=O)(=O)c2ccccc2C)C1c1ccc(Cl)c(Cl)c1 (centres undefined)
inactive: Potency [1] | Potency [2] | Potency [3]

CC(=O)C1=CCC(c2ccccc2Cl)N(S(=O)(=O)c2ccc(C)cc2)C1 (centres undefined)
inactive: Potency [1] | Potency [2] | Potency [3]

Cc1nc2c(OCc3ccc(C(F)(F)F)cc3)cccn2c1N(C)Cc1cccs1
inactive: Potency [1] | Potency [2] | Potency [3]

CCN1CCN(c2ccc(S(=O)(=O)N3CCCCC3)cc2NC(=O)c2ccc([N+](=O)[O-])s2)CC1
inactive: Potency [1] | Potency [2] | Potency [3]

CC(C)n1c(CNC(=O)c2ccccc2F)nnc1SCC(=O)NC1CCCCC1
inactive: Potency [1] | Potency [2] | Potency [3]

COc1ccc(-c2nn3c(-c4cccc(C)c4)nnc3s2)cc1OC
inactive: Potency [1] | Potency [2] | Potency [3]

Cc1ccc(/C=N/Nc2cc(C)nc(NCc3ccccc3)n2)cc1
inactive: Potency [1] | Potency [2] | Potency [3]

CC(C)NC(=O)c1sc2nc(-c3cccs3)cc(-c3cccs3)c2c1N
inactive: Potency [1] | Potency [2] | Potency [3]

Cc1ccc(C)c(NC(=O)CN(C)C(=O)c2ccccc2Cc2ccccc2)c1
inactive: Potency [1] | Potency [2] | Potency [3]

CC(C)n1nccc1N(Cc1ccc(Cl)cc1)S(=O)(=O)c1ccccc1
inactive: Potency [1] | Potency [2] | Potency [3]

Cc1cc(NC(=O)CS(=O)(=O)c2cn(Cc3cccc(Br)c3)c3ccccc23)no1
inactive: Potency [1] | Potency [2] | Potency [3]

COc1ccc(-c2cc(N)n(S(=O)(=O)c3c(F)c(F)c(F)c(F)c3F)n2)cc1OC
inactive: Potency [1] | activation [2] 7.68% [at 17.1 µM, percent relative to cAMP agonist control] | activity change, negative = inhibition [3] 6.6% [at 30.8 µM]

Oc1ccc(NCc2ccccc2OCc2ccccc2Cl)cc1
inactive: Potency [1] | Potency [2] | Potency [3]

COc1ccc(OC)c(NC(=O)c2nc(S(=O)(=O)Cc3ccccc3)ncc2Cl)c1
inactive: Potency [1] | Potency [2] | Potency [3]

O=C(Nc1nc(-c2ccc(F)cc2)cs1)C1CCN(C(=O)c2ccc(F)cc2)CC1
inactive: Potency [1] | Potency [2] | Potency [3]
